Bioassay records: PubChem, Sanford-Burnham Center for Chemical Genomics
CYP2C19 inh – inhibitors of human CYP2C19. P33261. CYP2C19 Supersomes, luciferin-H EGE luminescence, 30 min. inhibition, % at 5 µM. 21% of 96,000 active;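 active = CYP2C19 inhibition above a set limit at 5 µM in the primary screen, cut at about 50% in these data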;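 also: plate controls were negative control wells for no effect and 2.5 mM tranylcypromine positive control for full effect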
Pyk2 oligo antag – blocks oligomerization of human Pyk2 in cells; z-score (the deposit names both 25 µM and 10 µM); 0.83% of 99,000 active; AID 1347419; Q293 cells, Pyk2 FERM NanoBiT luminescence; active compounds read low;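 active = Z-score of -3 or lower, scaled per plate to the spread of control and sample wells; inactive = z-score above -3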;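 also: negative z-score means lost luminescence so less FERM oligomerization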
Target sequence (Q14289 whole entry, looked up): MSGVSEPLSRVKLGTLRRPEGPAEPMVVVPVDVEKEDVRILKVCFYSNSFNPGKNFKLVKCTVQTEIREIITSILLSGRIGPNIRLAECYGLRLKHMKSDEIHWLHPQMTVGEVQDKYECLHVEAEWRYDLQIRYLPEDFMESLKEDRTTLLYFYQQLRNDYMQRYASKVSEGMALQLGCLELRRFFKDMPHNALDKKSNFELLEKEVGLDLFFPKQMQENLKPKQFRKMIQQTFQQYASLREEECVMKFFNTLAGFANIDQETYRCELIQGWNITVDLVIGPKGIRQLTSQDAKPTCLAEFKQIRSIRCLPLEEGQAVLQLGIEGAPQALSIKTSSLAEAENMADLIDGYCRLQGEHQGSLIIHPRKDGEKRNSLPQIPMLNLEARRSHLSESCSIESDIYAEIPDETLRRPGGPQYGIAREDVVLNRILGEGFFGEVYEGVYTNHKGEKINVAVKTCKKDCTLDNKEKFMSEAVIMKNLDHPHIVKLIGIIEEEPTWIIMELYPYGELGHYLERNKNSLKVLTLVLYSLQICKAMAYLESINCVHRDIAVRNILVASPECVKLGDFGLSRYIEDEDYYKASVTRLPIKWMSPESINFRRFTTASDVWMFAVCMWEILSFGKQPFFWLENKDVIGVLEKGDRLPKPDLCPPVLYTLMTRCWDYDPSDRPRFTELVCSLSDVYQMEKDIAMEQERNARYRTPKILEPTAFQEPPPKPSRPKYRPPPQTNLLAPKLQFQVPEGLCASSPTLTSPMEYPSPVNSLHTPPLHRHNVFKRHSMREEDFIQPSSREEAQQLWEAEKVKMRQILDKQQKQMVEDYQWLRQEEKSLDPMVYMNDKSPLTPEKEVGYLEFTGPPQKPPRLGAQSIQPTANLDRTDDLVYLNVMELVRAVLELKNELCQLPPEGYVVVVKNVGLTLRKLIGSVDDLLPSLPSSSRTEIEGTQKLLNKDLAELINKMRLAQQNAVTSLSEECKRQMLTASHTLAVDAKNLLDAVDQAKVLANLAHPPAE
CYP2C9 act – activators of human CYP2C9. activation factor at 5 µM. P11712. 1.4% of 96,000 active. recombinant CYP2C9, luciferin-H conversion, luminescence; active compounds read high; factor 1 = untreated enzyme, 0 = blocked;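 active = activation factor of 2 or more for CYP2C9 at a 5 µM dose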;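 also: 0 = sulfaphenazole-blocked wells and 1 = vehicle-only wells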
CYP2C19 activ – cytochrome P450 2C19 (human) activation. P33261. recombinant CYP2C19, luciferin-H EGE luminescence; active compounds read high; 0 = fully inhibited enzyme, 1 = untreated enzyme. activation factor at 5 µM. 96,000 tested, under 10 active. AID 1025;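 active = activation factor of at least 2 at 5 µM in the primary screen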;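 also: 0 = wells with 2.5 mM tranylcypromine and 1 = vehicle-only wells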
CYP2C9 inh – inhibitors of human CYP2C9 | CYP2C9 Supersomes, luciferin-H conversion, luminescence | 20% of 96,000 active | inhibition, % at 5 µM | AID 777 | P11712;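 active = blocking of liver enzyme CYP2C9 beyond about 50% at 5 µM, limit read from the data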
Active calls of the source: *; x = no result shown. Most compounds without a hit are left out; they make up all but 28% or so of the library.

SMILES | CYP2C19 inh | Pyk2 oligo antag | CYP2C9 act | CYP2C19 activ | CYP2C9 inh
CC/C(=N\NS(C)(=O)=O)c1ccccc1 | 10 | x | 1.2 | 0.9 | -20
O=C1CCCc2ccccc2N1Cc1ccc(Cl)cc1Cl | 94* | -0.35 | 0.1 | 0.1 | 87*
CCSc1nc2sc3c(c2c(=O)n1C1CCCCC1)CCN(C)C3 | 71* | -0.1 | 0.6 | 0.3 | 43
CC(Oc1ccccc1)C(=O)N1CCCc2ccccc21 (stereo not drawn) | 91* | 0.72 | 0.4 | 0.1 | 56*
CCCCn1c(N)c(Sc2ccc(C)cc2)c(=O)[nH]c1=O | 53* | 0.33 | 0.6 | 0.5 | 41
COC(=O)c1cc(CSc2nnc(-c3ccccc3)c(-c3ccccc3)n2)oc1C | 12 | -0.19 | 0.5 | 0.9 | 53*
COc1ccc2cc(C(=O)NC3CCCCC3)c(=O)oc2c1 | 96* | 0.13 | 0.3 | 0 | 70*
CC(Sc1cccc(C(F)(F)F)c1)C(=O)NC(N)=O (stereo not drawn) | -5 | 1.7 | 2.4* | 1.1 | -142
O=C(Cc1csc(Nc2nc(=S)[nH]c3ccccc23)n1)NCc1cccc(Cl)c1 | 31 | -1.1 | 0.2 | 0.7 | 83*
Cc1c(Nc2nc3ccccc3nc2NS(=O)(=O)c2ccccc2)c(=O)n(-c2ccccc2)n1C | 9 | -0.31 | 0.7 | 0.9 | 29
CC1CC(C)CN(C(=O)CSCC(=O)Nc2nc(-c3cccs3)cs2)C1 (stereo not drawn) | 40 | x | 0.2 | 0.6 | 84*
O=C(c1ccccc1-c1nc(-c2ccccc2)no1)N1CCCC1 | x | -2.1 | x | x | x
O=C(OCc1ccc2c(c1)OCO2)c1ccc(S(=O)(=O)N2CCCC2)cc1 | 83* | 0.16 | 0 | 0.2 | 97*
CCC(C(=O)N1CCc2cc(OC)c(OC)cc2C1)c1ccccc1 (stereo not drawn) | 73* | 0.93 | 0.3 | 0.3 | 73*
Cc1nn(Cc2c(Cl)cccc2Cl)c(C)c1N | x | 0.26 | x | x | x
Cc1ccc(SCCC(=O)N2CCC(C)CC2)cc1 | x | -0.1 | x | x | x
COc1ccc2c(c1)nc1n2CN(CC2CCCO2)CN1Cc1ccccc1 (stereo not drawn) | 24 | x | 1 | 0.8 | -1
CCOC(=O)c1c(NC(=O)CSc2nnnn2C)sc(C)c1-c1ccc(C)cc1 | 16 | -4.2* | 0.2 | 0.8 | 76*
Cc1cccc(C(=O)Nc2ccccc2SCC2CSc3nc4ccccc4c(=O)n32)c1 (stereo not drawn) | 22 | -0.04 | 0.9 | 0.8 | 10
CC(=O)c1cccc(NC(=O)C2CC(c3ccc(F)cc3)=NO2)c1 (stereo not drawn) | 68* | -0.19 | 0.7 | 0.3 | 28
Cc1ccc(Cl)cc1N1CCN(C(c2ccc(C#N)cc2)c2nnnn2C2CCCC2)CC1 (stereo not drawn) | 29 | -1.1 | 0.4 | 0.7 | 56*
Cc1ccccc1NC1c2ccccc2C(=O)N1Cc1ccco1 (stereo not drawn) | 38 | x | 0.8 | 0.6 | 25
COc1cccc(C(=O)NC2CC3CCCC(C2)N3CC(=O)Nc2ccc(N(C)C)cc2)c1 (stereo not drawn) | 38 | -0.38 | 0.2 | 0.6 | 79*
CC(=O)Nc1ccc(S(=O)(=O)N2CCC(NC(=O)c3ccco3)CC2)cc1 | 9 | 1.4 | 0.7 | 0.9 | 26
c1ccc(OCCCCN2CCOCC2)cc1 | 36 | 0.06 | 1 | 0.6 | 1
SMILES | CYP2C19 inh | Pyk2 oligo antag | CYP2C9 act | CYP2C19 activ | CYP2C9 inh
Cc1ccc(OC(=O)c2ccc(N3CCOCC3)c([N+](=O)[O-])c2)cc1 | 2 | -0.03 | 1 | 1 | 0
Nc1cccc(-c2nc3cc(S(=O)(=O)c4ccc5oc(-c6cccc(N)c6)nc5c4)ccc3o2)c1 | 23 | -1.3 | 0.6 | 0.8 | 37
Cc1cc(Nc2ccccc2)n(-c2nc3ccccc3[nH]2)n1 | 23 | -0.86 | 0.3 | 0.8 | 69*
CCOCCOC(=O)C1=C(C)NC2=C(C(=O)CC(c3cccs3)C2)C1c1ccsc1 (stereo not drawn) | 19 | -2 | 0.7 | 0.8 | 34
CCOC(=O)CNC(=O)CSc1nc2cccnc2n1C | 32 | 0.69 | 1.1 | 0.7 | -5
Cc1ccc(C(C(=O)NCc2ccco2)N(Cc2ccco2)C(=O)CNC(=O)c2ccco2)cc1 (stereo not drawn) | 57* | -1.1 | 0.6 | 0.4 | 36
CC(CN1CCOCC1)OC(=O)C(c1ccccc1)c1ccccc1 (stereo not drawn) | x | -0.41 | x | x | x
Clc1ccc2noc(-c3ccccc3)c2c1 | 2 | -0.52 | 1 | 1 | 2
COc1cccc(OC)c1OCC(C)CNCC1CCCO1 (stereo not drawn) | 6 | 0.96 | 0.9 | 0.9 | 6
CCOC(=O)C1C(=O)C=C(c2ccc(NS(C)(=O)=O)cc2)CC1c1ccco1 (stereo not drawn) | 21 | -0.93 | 0.2 | 0.8 | 75*
Cc1ccc(N2C(=O)CSC2c2ccccn2)cc1Cl (stereo not drawn) | 28 | -0.63 | 1.3 | 0.7 | -30
Nc1nc(SCC(=O)NCCC(c2ccccc2)c2ccccc2)n[nH]1 | 96* | x | 0.3 | 0 | 71*
CCOC(=O)C(CO)(NC(C)=O)C(=O)OCC | -16 | -0.2 | 1.1 | 1.2 | -11
CCN=C1SC(C(=O)Nc2cccc(OCC)c2)CC(=O)N1CC (stereo not drawn) | 87* | 1.2 | 1 | 0.1 | 4
Cc1ccnc(NC(=O)COc2ccc3oc4c(c3c2)CCCC4)c1 | x | -1 | x | x | x
O=C(Nc1ccc(Br)cc1)c1cccn1-c1ncc(C(F)(F)F)cc1Cl | 25 | -1.8 | 0.7 | 0.8 | 32
O=C(Cn1cnc2c(nnn2-c2ccc(F)cc2)c1=O)N1CCCC1 | -14 | -0.21 | 1.1 | 1.1 | -14
COc1cc(Cl)c(S(=O)(=O)NCCN2CCOCC2)cc1Cl | 82* | 1.5 | 2* | 0.2 | -99
CCOC(=O)c1oc2ccccc2c1NC(=O)c1ccc(Cl)s1 | -7 | x | 1 | 1.1 | 2
CCOC(=O)C1=C(C)Nc2nc3ccccc3n2C1c1ccncc1 (stereo not drawn) | 54* | -1.6 | 0.5 | 0.5 | 54*
O=c1o[nH]c(-c2ccccc2)c1C1=NCCCCC1 | x | 0.14 | x | x | x
CCC(Sc1nnc(C)s1)C(=O)Nc1nccs1 (stereo not drawn) | 35 | -1.2 | 0.8 | 0.6 | 25
Cc1sc(NC(=O)CSc2nnc(C(C)C)n2C)c(C#N)c1C | x | -0.6 | x | x | x
c1ccc(-c2cc(-c3nc(-c4ccccn4)no3)c3ccccc3n2)cc1 | x | -2.2 | x | x | x
O=C(c1c(F)c(F)c(F)c(F)c1F)N1CCc2ccccc21 | x | 0.12 | x | x | x
SMILES | CYP2C19 inh | Pyk2 oligo antag | CYP2C9 act | CYP2C19 activ | CYP2C9 inh
Cc1nn(CC(=O)NC(C)c2ccccc2)c(=O)c2ccccc12 (stereo not drawn) | 13 | 0.47 | 1.5 | 0.9 | -54
Cn1c(=O)c2cc(S(=O)(=O)NCCC(=O)NCCC3=CCCCC3)ccc2n(C)c1=O | -8 | -0.75 | 0.9 | 1.1 | 8
COc1ccc(C2C(C(=O)OCC(=O)NC(C)(C)C)CCC(=O)N2c2ccc(C)cc2)cc1OC (stereo not drawn) | 13 | -0.96 | 0.7 | 0.9 | 26
COCCCNC(=O)Cc1ccccc1OC | -12 | 0.08 | 0.9 | 1.1 | 13
CSc1cc(-c2ccc(Cl)cc2)c(C(=O)NC(C)C)s1 | 69* | -1.5 | 0.7 | 0.3 | 26
COc1ccccc1CCC(=O)Nc1nc2ccccc2[nH]1 | 62* | -0.61 | 1 | 0.4 | 1
